This is an account of results in PubChem BioAssay (EPA / NIEHS).

Records with an inconclusive call do not appear. The source made the active and inactive calls. The calls were made as follows, unless noted: active = hit-call score of the fitted dose curve at least 0.9, where 1 is the maximum; inconclusive = response in the unintended direction; inactive = score below 0.9.

Retinoic acid receptor alpha (Homo sapiens), sequence (P10276 whole entry, looked up): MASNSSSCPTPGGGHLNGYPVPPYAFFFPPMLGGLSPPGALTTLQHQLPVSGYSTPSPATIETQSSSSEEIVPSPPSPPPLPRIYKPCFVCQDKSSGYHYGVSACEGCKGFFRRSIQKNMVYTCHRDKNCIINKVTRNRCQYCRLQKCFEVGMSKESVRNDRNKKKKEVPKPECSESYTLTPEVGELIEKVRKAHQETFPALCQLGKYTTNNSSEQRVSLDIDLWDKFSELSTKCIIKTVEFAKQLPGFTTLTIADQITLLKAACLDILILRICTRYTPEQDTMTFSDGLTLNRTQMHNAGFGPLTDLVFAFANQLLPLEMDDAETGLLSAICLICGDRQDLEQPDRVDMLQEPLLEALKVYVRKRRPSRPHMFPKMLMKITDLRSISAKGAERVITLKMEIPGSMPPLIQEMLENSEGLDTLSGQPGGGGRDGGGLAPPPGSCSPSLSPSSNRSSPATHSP
human Retinoic Acid Receptor beta (RARb), RARB (gene 5915), sequence (P10826 whole entry, looked up): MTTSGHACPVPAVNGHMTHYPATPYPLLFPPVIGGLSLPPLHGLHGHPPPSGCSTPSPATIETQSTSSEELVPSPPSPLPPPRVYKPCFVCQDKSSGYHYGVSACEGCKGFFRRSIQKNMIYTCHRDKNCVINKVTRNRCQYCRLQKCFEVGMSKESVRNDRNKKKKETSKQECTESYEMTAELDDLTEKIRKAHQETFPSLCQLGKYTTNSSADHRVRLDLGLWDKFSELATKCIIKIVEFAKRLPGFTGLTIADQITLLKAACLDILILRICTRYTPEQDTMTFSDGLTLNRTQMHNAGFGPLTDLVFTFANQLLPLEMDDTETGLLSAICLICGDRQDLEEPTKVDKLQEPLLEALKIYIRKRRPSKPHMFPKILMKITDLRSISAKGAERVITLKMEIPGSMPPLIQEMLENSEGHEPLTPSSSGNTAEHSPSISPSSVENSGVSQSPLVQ

The first assay addresses human Retinoic Acid Receptor beta (RARb), RARB (gene 5915) (UniProt P10826). As to the kind of experiment: ATG_RARb_TRANS: Attagene TRANS-FACTORIAL HepG2 Assay for human Retinoic Acid Receptor beta (AID 2283004).
Conditions: not given
In short, it runs like this: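 Transient transfection of HepG2 with multiple reporter units → chemical dosing, 24 h → total RNA isolation → RT with oligo(dT) → reporter-specific PCR, 6-FAM primer extension, HpaI digest → capillary electrophoresis. Positive direction vs DMSO control.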
Turning to `O=S(=O)(O)c1cccc2c(S(=O)(=O)O)cccc12`, the molecule was classed as inactive.

Turning to `CCCCCOC(=O)CCC`, the call was inactive.

As to `O=C[C@H](O)[C@H](O)[C@H](O)CO`, the molecule was classed as inactive.

For the molecule `CCCCCC(CO)CCC` (centres undefined), the molecule was called inactive.

With `CC1(C)CCC(C)(C)c2cc(C(=O)Nc3ccc(C(=O)O)cc3)ccc21`, the outcome was inactive.

In the case of `O=C(O)CN(CCN(CC(=O)O)CC(=O)O)CCN(CC(=O)O)CC(=O)O`, the molecule was called inactive.

The next assay concerns the target Retinoic acid receptor alpha (Homo sapiens) (UniProt P10276). As to the kind of experiment: ATG_RARa_TRANS: Attagene TRANS-FACTORIAL HepG2 Assay for human Retinoic Acid Receptor alpha (RARa) (AID 2283005).
Conditions: not given
The method, boiled down:
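Reporter transcripts, measured by RT-PCR with fluorescent labeling and capillary electrophoresis after 24 h dosing, reflect activity of an exogenous human RARa–GAL4 fusion in transiently transfected HepG2. Fitted for increase relative to DMSO.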
Take `O=C[C@H](O)[C@H](O)[C@H](O)CO`: the molecule was classed as inactive.

`O=C1CCCCCCCCCCOCCCCO1`: the molecule was classed as inactive.

`CCCCCC(CO)CCC` (centres undefined): the call was inactive.

As for `CC1(C)C(=O)N(Br)C(=O)N1Cl`, the outcome was inactive.

For `O=C(O)CN(CCN(CC(=O)O)CC(=O)O)CCN(CC(=O)O)CC(=O)O`, the molecule was called inactive.

With `O=c1cc(-c2ccccc2)oc2cc(O)cc(O)c12`, the outcome was inactive.

Read-out in a further assay: not listed separately
As to the kind of experiment: BSK_3C_Proliferation: Cell Proliferation Assessment in the BioMAP Diversity Plus: 3C Assay (AID 2283006; active = hit-call score of the fitted dose curve at least 0.9, where 1 is the maximum; inactive = score below 0.9;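 as to AC50: potency may reflect either rise or fall in cell number versus DMSO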). The settings on record: primary human endothelial cells (HUVEC). The method, boiled down: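 Subconfluent HUVEC (3C system) cultured with chemical; relative cell number read at 48 h by sulforhodamine B total-protein staining (0.1% SRB after 10% TCA fixation, 560 nm). Bidirectional fit relative to DMSO.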
Take `CCCCC(CC)COC(=O)/C=C\C(=O)OCC(CC)CCCC` (centres undefined): the outcome was inactive.

A word on the AC50: it is the midpoint of the concentration-response curve, whichever way the signal moves. As to `O=C1CCCCCCCCCCCCCCO1`, the AC50 is 20 µM (active).

`Nc1cc([N+](=O)[O-])ccc1O`: the outcome was inactive.

In the next assay the target is Peroxisome proliferator-activated receptor gamma (Homo sapiens) (UniProt P37231). Description: ATG_PPARg_TRANS: Attagene TRANS-FACTORIAL HepG2 Assay for human Peroxisome Proliferator-activated Receptor-gamma (PPARg) (AID 2283007).
Peroxisome proliferator-activated receptor gamma (Homo sapiens), sequence (P37231 whole entry, looked up): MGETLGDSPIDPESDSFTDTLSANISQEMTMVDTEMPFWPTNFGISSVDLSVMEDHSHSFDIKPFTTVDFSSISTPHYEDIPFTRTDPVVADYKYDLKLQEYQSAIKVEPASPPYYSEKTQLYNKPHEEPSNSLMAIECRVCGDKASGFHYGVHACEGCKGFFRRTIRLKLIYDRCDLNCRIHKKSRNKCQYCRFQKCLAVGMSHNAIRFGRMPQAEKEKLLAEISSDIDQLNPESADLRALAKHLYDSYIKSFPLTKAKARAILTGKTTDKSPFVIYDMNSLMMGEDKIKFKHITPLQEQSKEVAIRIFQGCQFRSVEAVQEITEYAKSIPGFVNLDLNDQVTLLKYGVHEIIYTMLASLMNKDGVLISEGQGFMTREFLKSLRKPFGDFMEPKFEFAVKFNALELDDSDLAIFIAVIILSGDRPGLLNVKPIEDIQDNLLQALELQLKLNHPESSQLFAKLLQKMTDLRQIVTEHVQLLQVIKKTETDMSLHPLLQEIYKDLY
Conditions: not given
In short, it runs like this:
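Read-out: reporter mRNA induction, detected by fluorescence after RT-PCR and capillary electrophoresis. Transiently transfected human HepG2 liver cells carrying a chimeric NR-Gal4 construct were dosed for 24 h; activity was fitted upward relative to DMSO.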
In the case of `CCCCC(CC)COC(=O)/C=C\C(=O)OCC(CC)CCCC` (centres undefined), the AC50 is 4.7 µM (active).

Take `NCCNCCN`: the call was inactive.

For `Cc1ccc2n[nH]nc2c1`, the molecule was classed as inactive.

For the molecule `C=CC(=O)OCC(O)COc1ccccc1` (centres undefined), the AC50 was 3.66 µM (active).

`CCCCCOC(=O)CCC`: the molecule was classed as inactive.

Take `O=C[C@H](O)[C@H](O)[C@H](O)CO`: the result was inactive.

For the molecule `Cc1ccc(Nc2ccc(O)c3c2C(=O)c2ccccc2C3=O)cc1`, the molecule was classed as inactive.

On to `O=C(OCc1ccccc1)C(=O)OCc1ccccc1`, for which the molecule was classed as inactive.

On to `C=C(C)C(=O)O[C@H]1C[C@@H]2CC[C@@]1(C)C2(C)C`, for which the call was inactive.

`CCCCCC(CO)CCC` (centres undefined): the molecule was classed as inactive.

Regarding `CCn1c2ccccc2c2cc(N)ccc21`, the AC50 is 22.9 µM (active).

On to `O=C1CCCCCCCCCCCCCCO1`, for which the AC50 was 60.1 µM (active).

For the molecule `Cc1ccc(C(=O)c2cc(O)c(O)c([N+](=O)[O-])c2)cc1`, the AC50 was 17.5 µM (active).

Regarding `N#Cc1ccccc1`, the outcome was inactive.

For the molecule `CCCCCCCCCCCCCOS(=O)(=O)O`, the AC50 was 12 µM (active).

For `CC1(C)C(=O)N(Br)C(=O)N1Cl`, the molecule was classed as inactive.

On to `CC1(C)CCC(C)(C)c2cc(C(=O)Nc3ccc(C(=O)O)cc3)ccc21`, for which the AC50 is 100 µM (active).

Consider `CCCCCCCCCCCCCCCC(=O)OC[C@H](O)[C@H]1OC(=O)C(O)=C1O`, for which the outcome was inactive.

With `O=C(O)CN(CCN(CC(=O)O)CC(=O)O)CCN(CC(=O)O)CC(=O)O`, the result was inactive.

With `CCCCCCCCC`, the result was inactive.

On to `O=Cc1ccc(Cl)c([N+](=O)[O-])c1`, for which the AC50 was 100 µM (active).

With `CC(C)(COC(=O)c1ccccc1)COC(=O)c1ccccc1`, the outcome was inactive.

With `CCCCOCCOCCSC#N`, the AC50 is 19.8 µM (active).

In the case of `Nc1cc([N+](=O)[O-])ccc1O`, the outcome was inactive.
